Measurements taken from the supplement of paper PMC7556523.
Values without a mark were called inactive.

How the values were obtained:
[1] = tested on: Sporothrix brasiliensis CBS 133006; assay: growth inhibition relative to untreated control; higher = more growth inhibition (more antifungal activity), active = 80 or more; extreme values may be limits of the assay; conditions: 1 µM; 48 h
In short: (§1)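 Yeast-form cells of the reference isolates (grown 7 days in brain heart infusion broth with 2% glucose at 36°C) were exposed at 1 x 10^5 CFU/ml to library compounds at a final 1 μM for 48 h at 35°C in 5% CO2. Growth was checked by visual inspection under an inverted light microscope and quantified by spectrophotometric readings. The value is percent growth inhibition relative to untreated control. Runs were in quadruplicate.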

[2] = tested on: Sporothrix schenckii ATCC 32286; assay: as above; conditions: 1 µM; 48 h
In short: as §1

Compound	growth inhibition [1]	growth inhibition [2]
NS(=O)(=O)c1cncc(-c2ccc3nccc(-c4cn[nH]c4)c3n2)c1	5.5%	2%
COc1cc(CN2CCC3(C=Cc4ccccc43)CC2)cc2c1OCO2	4.25%	3.25%
Cc1ccc2[nH]c3c(NCCN(C)C)ncnc3c2c1	2%	0%
COc1cncc(-c2cncc(N3CCN(c4ccncc4)CC3)n2)c1	34.2%	0%
CC(=O)NCC1CN(c2ccc(-c3ccc(CNCc4cn[nH]n4)cc3)c(F)c2)C(=O)O1 (stereo not drawn)	15.5%	0%
C[C@H]1COc2c(N3CCN(C)CC3)c(F)cc3c(=O)c(C(=O)O)cn1c23	0%	0%
COc1ccc(S(=O)(=O)Nc2ccc(CN3CCN(C(=O)c4cccc(C#N)c4)CC3)cc2)cc1	4.25%	7.75%
COc1ccc(N(CCc2cccc(C)n2)C(C)=O)cc1	0%	1.25%
O=C(Nc1ccccc1)c1ccc(-c2cc3ccncc3cc2OC2CCNCC2)s1	8.75%	11%
O=C(Nc1nnc(-c2ccc(Cl)cc2)o1)c1cccc(C(F)(F)F)c1	100% (active)	85.5% (active)
Clc1ccc(Cl)c(CO[C@H]2CCCC[C@@H]2n2ccnc2)c1	18%	5.5%
CCNC(=O)C(C)Nc1nc(-c2cccnc2)nc2sc(C)c(C)c12 (stereo not drawn)	2.25%	16%
CCCCOC(=O)Nc1cc2nc(C3CCCCC3)[nH]c2cc1N1CCCC1	11%	0%
O=C(Nc1ccccc1-c1nc2c(C(=O)O)cccc2o1)c1ccccc1	1%	0%
NC(=O)c1cc(-c2ccsc2)ccc1OCCOc1ccccc1	7.25%	12.2%
CS(=O)(=O)c1ccccc1C(=O)N(Cc1ccccc1)c1ccccc1	13.2%	24%
CC(C)(C)OC(=O)N1CCN(c2nccc(-c3ccc(-c4ccc(Cl)cc4)s3)n2)CC1	8%	1%

Compound	growth inhibition [1]	growth inhibition [2]
Cc1ccccc1CN1CCC(O)(c2ccc(Cl)c(C(F)(F)F)c2)CC1	0%	0%
COc1nc2ccc(Br)cc2cc1[C@@H](c1ccccc1)[C@@](O)(CCN(C)C)c1cccc2ccccc12	21.5%	17.8%
O=C(NC1CCCCC1)N1CCN(Cc2ccc3c(c2)OCO3)CC1	9.25%	17.2%
Cc1cc(NC(=O)c2ccc(Oc3ccc(Cl)cc3O)o2)no1	18.8%	2.75%
O=C(Nc1ccc(C(F)(F)F)c(C(F)(F)F)c1)c1cc(Cl)ccc1O	92.5% (active)	62%
Cc1cc(C)cc(COc2ccc3c(C)c(CCC(=O)O)c(=O)oc3c2C)c1	3.75%	1.5%
O=C(Nc1ccc(F)c(-c2nc3cc(-c4ccccc4)cnc3[nH]2)c1)N1CCCC1	12.5%	7.75%
N#Cc1ccc(-c2cnc(N)c(-c3ccc(C(N)=O)cc3)n2)cc1	3.75%	9%
CN1CCC(c2cc(-c3ccncc3)c(-c3ccc(F)cc3)[nH]2)CC1	9%	10%
Cc1cc(Cl)c(S(=O)(=O)N2CCCC2)cc1OCC(=O)NC1CCCCC1	8%	0%
C[C@@H]1[C@H](O)[C@@H](C)/C=C/C=C/C=C/C=C/C=C/C=C/C=C/[C@H](O[C@@H]2O[C@H](C)[C@@H](O)[C@H](N)[C@@H]2O)C[C@@H]2O[C@](O)(C[C@@H](O)C[C@@H](O)[C@H](O)CC[C@@H](O)C[C@@H](O)CC(=O)O[C@H]1C)C[C@H](O)[C@H]2C(=O)O	24%	16%
CCS(=O)(=O)N(Cc1ccco1)Cc1cc2ccc(C)cc2nc1O	2.5%	2%
CCc1nc2ccc(Cl)cn2c1C(=O)NCc1ccc(N2CCC(c3ccc(OC(F)(F)F)cc3)CC2)cc1	10.2%	2.25%
Cc1nc2ccccn2c1C(=O)NCc1ccc(Cl)cc1	14%	16%
COc1ccc(C2=NN(C3CCCCCC3)C(=O)C2(C)C)cc1OCCCCOc1ccc(-c2nn[nH]n2)cc1	6.25%	0%
COc1ccc(OC)c(NCc2ccc3nc(N)nc(N)c3c2Cl)c1	93.8% (active)	89.2% (active)
CCOc1ccc(-c2nc(CNCCc3ccc(F)cc3)cs2)cc1	3.75%	15.5%
